The full ranking holds about 25,000 sequences; the median of “ln(normalized median fluorescence intensity)” is about 6.7, and the highest 2% start at about 10. Many of the other results were omitted from the sample, so the highest values are more common in it than they were.

The subject of the test is PfHDP1 homeodomain (GST-tagged). The test is described as follows: gcPBM binding intensity (ln(normalized median fluorescence intensity)); higher = stronger DNA binding. Put shortly:
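GST-tagged P. falciparum DNA-binding domains, expressed in E. coli (about 25 μg on average), were applied for 1 h to an Agilent 4 × 180k array of primer-extended double-stranded 36-bp intergenic genomic probes plus negative controls. The binding buffer was 1× PBS with 1% milk, 0.2 mg/ml BSA, 0.5% salmon testes DNA and 0.03% Triton X-100. Bound protein was detected with Alexa488 anti-GST antibody and scanned at 488 nm. Binding intensity is the highest Masliner-normalised natural-log median intensity across replicate spots of either probe orientation.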
For the sequence “TTTGATGGTACACGTACACACCTTGCAAATATTTTT [CACACA_site4645]”, the “gcPBM binding intensity (ln)” value is 7.13.

In the case of “TATAAAAAATAAAAAGTTTAATGAATATTTCTTTTA [TGCATGCA_negctrl_site379]”, the “gcPBM binding intensity (ln)” value amounted to 5.53.

Turning to “TTTAGTTCATACTATGCACACTACGTATATTTTTAA [CACACA_site5484]”, the “gcPBM binding intensity (ln)” value stood at 8.95.

For the sequence “TTATTTTTTTTATATATATGTATAAATATATATATA [XGTACX_negctrl_site441]”, the “gcPBM binding intensity (ln)” value amounted to 7.84.

For the sequence “TTATATTTAGTATATGCACACTTTATGTTTGTTATT [CACACA_site5163]”, the “gcPBM binding intensity (ln)” value came out at 9.53.

For “TAATATGAATATATATGTACATACAATTTGTTATAT [XGTACX_site5815]”, the “gcPBM binding intensity (ln)” value was determined as 6.55.

As to “ACTATATTTCATAACAGTACATATTCCTGAAACATC [XGTACX_site4924]”, the “gcPBM binding intensity (ln)” value came to 6.43.

As for “TTTTAATATATAGAGTAACAAATTTGTCTATTAATA [CACACA_negctrl_site1495]”, the “gcPBM binding intensity (ln)” value turned out to be 6.6.

Regarding “AATTATATTTAGTATATGCACACTTTATGTTTGTTA [CACACA_site2025]”, the “gcPBM binding intensity (ln)” value stood at 9.36.

With CATTTTATTTTCTTTGTGCACAAAAATATTTTTTCT, the “gcPBM binding intensity (ln)” value turned out to be 10.8.

As to GTATTCATTCCTTGAGTGCAATTGCAATAAATAAAA, the “gcPBM binding intensity (ln)” value is 10.7.

As for “ATGTATATGTTTTGTTGTACAAGTATTTTATATCTT [XGTACX_site3588]”, the “gcPBM binding intensity (ln)” value worked out at 6.77.

Consider “ATTATATATAAGAAGAGTACTGAATATGTGCAATAT [XGTACX_site4471]”, for which the “gcPBM binding intensity (ln)” value is 11.2.

With “TGGAGGTCAGTTCACAGTACCCAGGAAATCTACGGA [XGTACX_site1995]”, the “gcPBM binding intensity (ln)” value was 5.93.

As to “TTTTTTTTTTATTAATGTACAAGATATATAATGTTA [XGTACX_site4809]”, the “gcPBM binding intensity (ln)” value worked out at 6.16.

Regarding “TTTTAAAAAAATATAATACACACCAAAAATATGCAC [CACACA_site2131]”, the “gcPBM binding intensity (ln)” value turned out to be 7.15.

With “AGGAAAATTATGAATGGTACAGAATATATTAGGAGA [XGTACX_site6282]”, the “gcPBM binding intensity (ln)” value stood at 7.46.

Regarding “AATTAAAAAGTTTTTAATGTTTTTAATTTTTTCCAC [XGTACX_negctrl_site423]”, the “gcPBM binding intensity (ln)” value was 5.99.

With “TATATATATATCAAGTGTACTTGTGTTTGTAATATT [XGTACX_site8854]”, the “gcPBM binding intensity (ln)” value was determined as 8.6.

“TATCTCTCTTTCTGCTGTACATAAAAATTATATAAT [XGTACX_site5961]”: the “gcPBM binding intensity (ln)” value came to 7.19.

Consider “TATAACCGAATGTGTACACAAAATAATGTTATATAT [CACACA_site5627]”, for which the “gcPBM binding intensity (ln)” value stood at 7.77.

As for “ACCCTCATATTATAGACACACACAAAAAAAATAAAA [CACACA_site7941]”, the “gcPBM binding intensity (ln)” value was determined as 6.66.

Take “TTTTTATTGTTGCTATATTTATAACAATTTATCATA [GTGCAC_negctrl_site75]”: the “gcPBM binding intensity (ln)” value is 6.6.

For the sequence “TATATATTATATATATGTACATATTGTTGTGTATAT [XGTACX_site767]”, the “gcPBM binding intensity (ln)” value was found to be 7.15.

For ATTATCAATATGAAGGTGCATTTAAATAATATTTAC, the “gcPBM binding intensity (ln)” value turned out to be 9.62.

Take “CGTATTATTTTATAAACACACAAGGGGGCATGTATA [CACACA_site6489]”: the “gcPBM binding intensity (ln)” value is 7.82.

Regarding “TTTCACATATATATGGTGCATATTTTATGTGTAAAT [GTGCAC_site9937]”, the “gcPBM binding intensity (ln)” value amounted to 9.91.

For the sequence GTACGTTACATAAATGTGCACATATTATATGCGAAG, the “gcPBM binding intensity (ln)” value was 10.7.

On to ATATATATATATATAGTGCACATTTATATAATTATT, for which the “gcPBM binding intensity (ln)” value came out at 10.

For the sequence “TCATTGAAAATTGTTGCACACATAATAATTAAATAT [CACACA_site8554]”, the “gcPBM binding intensity (ln)” value turned out to be 9.46.

As for “AAAAAAAAAAAAACTAGTACATATATATAGTATGAA [XGTACX_site6279]”, the “gcPBM binding intensity (ln)” value was 6.33.

With “GATGATACACAGGTGTTGCACTTAAATGCAGTTCTT [GTGCAC_site9627]”, the “gcPBM binding intensity (ln)” value was 8.13.

In the case of “TAAATATATATATATTGTACAAAACAAATGTGAATT [XGTACX_site696]”, the “gcPBM binding intensity (ln)” value is 7.1.

In the case of TTACACATGTATTTGGTGCATGTTGTTAACAAAATA, the “gcPBM binding intensity (ln)” value came to 9.83.

On to “GTTTTTAATGTTTTGACATGCAATATTAAAAATAAT [TGCATGCA_site174]”, for which the “gcPBM binding intensity (ln)” value stood at 6.57.

“TATATATAATTTTATACATGCACATATTATATATAT [TGCATGCA_site1036]”: the “gcPBM binding intensity (ln)” value amounted to 8.4.

Take “CCTCATCCACTATGCACACAAAAAAGAAATACACTA [CACACA_site3422]”: the “gcPBM binding intensity (ln)” value was 9.52.

Take “ATACATATATAATTATGTACGTATATTTTATATAAC [XGTACX_site4292]”: the “gcPBM binding intensity (ln)” value is 6.14.

As for “TATATCTTAATATTTACACACATGCGCACCCATAAA [CACACA_site5349]”, the “gcPBM binding intensity (ln)” value was 7.52.

Turning to “ATAATATTTTCTTCTTATTGAATGCTTTAAATTTAC [CACACA_negctrl_site1273]”, the “gcPBM binding intensity (ln)” value was determined as 6.46.

On to “TTGTACAAAAATAATGCACACTATATCAAGTTTTTT [CACACA_site5898]”, for which the “gcPBM binding intensity (ln)” value was 10.3.

As for “TTTTAATTTATTTATGCACACATATATAATTACACA [CACACA_site8126]”, the “gcPBM binding intensity (ln)” value was found to be 10.1.

Consider ATATATTTTATATGTGTGCACTATATATATATATAT, for which the “gcPBM binding intensity (ln)” value stood at 10.8.

As for AAATACTGTACAAAGGTGCATAAAAAGTGGGGCATA, the “gcPBM binding intensity (ln)” value is 9.07.

With TTACAACATGAAAATGTGCACATATATATATATATA, the “gcPBM binding intensity (ln)” value turned out to be 10.8.

As to “TTTTTTTTTTATTTTGCACACTTCTAATTTAGTTGT [CACACA_site3429]”, the “gcPBM binding intensity (ln)” value is 10.7.

The values above are taken from the supplement of paper PMC11417369.
